# Test results reported in PubChem BioAssay AID652154 (Broad Institute, 2013).
# Screen size: about 360,000 compounds; about 4,200 (1.2%) were called active. The list comes from a sample in which actives are over-represented; it also holds similar structures and randomly drawn compounds. Unmarked numbers belong to inactive results.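 How the source made its calls: active means mean replicate inhibition at least 60% with every replicate also reaching 60%; inconclusive means only one of the two criteria is met; inactive means mean below 60% and not all replicates reaching 60%.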
# Assay: inhibitors of PAX8-driven TPO luciferase reporter, primary screen, RMG-I cells, single concentration (AID 652154);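 further: luciferase light reporting Pax8 driven TPO promoter activity; plate controls were median of neutral control wells for no effect and mitoxantrone controls for full effect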
# Settings: SteadyGlo, 24 h, at 12.6 µM, hits give high values
row,SMILES,inhibition
1,C=CCn1c(C)cc(C2=NNC(=NCC)SC2)c1C,107% (active)
2,CN(C(=O)CN1C(=O)S/C(=C\c2ccccc2F)C1=O)C1CCS(=O)(=O)C1 (stereo not given),10.3%
3,Clc1ccc2nc(-c3ccccc3)nc(C(Cl)Cl)c2c1,32.4%
4,COc1ccc(NC(=O)Nc2ccc3c(c2)C(=O)N([C@H](C)CO)C[C@H](C)[C@@H](CN(C)C(=O)NC2CCCCC2)OCCCC[C@@H](C)O3)cc1,19.9%
5,COc1ccc(S(=O)(=O)Nc2ccc3c(c2)C(=O)N([C@@H](C)CO)C[C@@H](C)[C@H](CN(C)Cc2ccc(C(F)(F)F)cc2)OCCCC[C@@H](C)O3)cc1,27.5%
6,O=C(Nc1ccccc1Cl)/C(Cl)=C(\Cl)S(=O)c1ccccc1 (stereo not given),111% (active)
7,CCC(=O)Nc1ccc2c(c1)OC[C@H](C)N(CC1CCOCC1)C[C@@H](C)[C@@H](OC)CN(C)C2=O,6.07%
8,CCNC(=O)Nc1ccc2c(c1)C(=O)N(C)[C@H]1CC[C@@H](CC(=O)N[C@H](C)c3ccccc3)O[C@@H]1CO2,-19%
9,CN(C)C(=O)[C@@H]1[C@@H](CO)[C@@H]2Cn3c(cccc3=O)[C@@H]2N1C(=O)C1CCC1,-6.21%
10,C[C@H](CO)N1C[C@H](C)[C@@H](CN(C)C)OCCCC[C@H](C)Oc2ccc(NC(=O)C3CCCCC3)cc2C1=O,-11.4%
11,CO[C@H]1O[C@H](CO)[C@@H](OC(=O)Nc2ccccc2-c2ccccc2)[C@H](OC(=O)Nc2ccccc2)[C@H]1OC(=O)Nc1ccccc1,80% (active)
12,Cc1noc(C)c1NC(=O)Nc1ccc2c(c1)C(=O)N([C@@H](C)CO)C[C@@H](C)[C@@H](CN(C)CC1CCCCC1)O2,-11.2%
13,O=C(N[C@H]1CC[C@@H](CCn2cc(Cc3ccccc3)nn2)O[C@H]1CO)c1cnccn1,-16.7%
14,COc1ccc(S(=O)(=O)Nc2ccc3c(c2)C(=O)N([C@H](C)CO)C[C@@H](C)[C@H](CN(C)S(=O)(=O)c2ccc(Cl)cc2)OCCCC[C@@H](C)O3)cc1,55.8%
15,O=C(C[C@H]1C[C@@H]2c3cc(NC(=O)c4cccnc4)ccc3O[C@@H]2[C@@H](CO)O1)NCc1ccccc1F,-5.11%
16,CCN1[C@@H]2c3cccc(=O)n3C[C@H]1[C@H](CO)[C@H]2C(=O)NC1Cc2ccccc2C1,-4.92%
17,Cc1ccc(-c2cn3cc(C)ccc3n2)cc1,91.9% (active)
18,O=C(Nc1ccccc1F)N1CC(=O)N2[C@@H](CO)[C@H](c3ccc(C#CC4CCCC4)cc3)[C@@H]2C1,11.2%
19,CO[C@H]1CN(C)C(=O)c2ccc(NC(=O)c3ccno3)cc2OC[C@@H](C)N(S(C)(=O)=O)C[C@H]1C,-22.4%
20,Cc1ccc(S(=O)(=O)Nc2ccc3c(c2)C(=O)N([C@H](C)CO)C[C@@H](C)[C@H](CN(C)Cc2ccccc2)OCCCC[C@H](C)O3)cc1,45.2%
21,CCCCCc1c(-c2cccc(Br)c2)ncn1CCc1ccccc1OC,9.05%
22,C[C@H](CO)N1C[C@H](C)[C@H](CN(C)CC2CCCCC2)OCCCC[C@H](C)Oc2ccc(NS(=O)(=O)c3ccc(F)cc3)cc2C1=O,52.9%
23,C[C@H]1CN([C@@H](C)CO)C(=O)c2cc(NC(=O)Nc3ccccc3)ccc2O[C@H]1CN(C)C(=O)Nc1ccc(F)cc1,-5.44%
24,C[C@H]1CN([C@@H](C)CO)S(=O)(=O)c2ccc(C#Cc3ccccc3F)cc2O[C@@H]1CN(C)C(=O)c1ccc2c(c1)OCO2,72.5% (active)
25,Cc1nn(CC(=O)Nc2ccc(N(C)C)cc2)c(C)c1[N+](=O)[O-],13.9%
26,Cc1onc(C(=O)NN)c1C(=O)N1CCN(C(c2ccccc2)c2ccccc2)CC1,17.8%
27,O=S(=O)(NCc1ccccn1)c1ccc(Br)s1,-3.1%

row,SMILES,inhibition
1,CCCc1cn(CC[C@@H]2CC[C@@H](NC(=O)C3CC3)[C@H](CO)O2)nn1,-17.8%
2,Cc1ccc(S(=O)(=O)NC(C(=O)N2CCOCCOCCOCCOCC2)c2ccccc2)cc1 (stereo not given),5.5%
3,Cc1cccc(S(=O)(=O)N2C[C@H]3[C@@H](c4ccccc42)[C@H](CO)N3Cc2ccc3c(c2)OCO3)c1,32%
4,C[C@H](O)C#Cc1ccc2c(c1)O[C@H](CN(C)Cc1cncnc1)[C@H](C)CN([C@@H](C)CO)S2(=O)=O,19.4%
5,O=C(CCc1ccc(O)cc1)NN=Cc1cc(Br)ccc1O,5.02%
6,C[C@H]1CN([C@@H](C)CO)S(=O)(=O)c2ccc(C#CC3CCCC3)cc2O[C@H]1CN(C)C(=O)Cc1ccncc1,32.9%
7,O=C(c1ccccc1)N1CCN(c2cc(-c3ccccc3)nc3cc(-c4cccc(Cl)c4)nn23)CC1,40.2%
8,CCCNC(=O)N1CC2(C1)[C@@H](c1ccccc1)[C@@H](CO)N2C(=O)CC1CC1,-12.2%
9,O=C(CCCCCn1c(=S)[nH]c2cc3c(cc2c1=O)OCO3)N1CCN(c2ccc(F)cc2)CC1,3.47%
10,CCCNC(=O)c1c(Cl)cnn1-c1ccc(C)cc1,-169%
11,Cc1c(C)n(Cc2ccc(Cl)cc2)c2ccc(C(=O)NCCCN3CCOCC3)cc12,15.4%
12,Cc1noc(/C=C/c2ccco2)c1S(=O)(=O)N1CCC(C(=O)Nc2ccc(Cl)cn2)CC1,74.4% (active)
13,O=C1NC(Cc2ccccc2)c2nc3ccc(Br)cc3c(=O)n2-c2cc3ccccc3cc21 (stereo not given),34.1%
14,C=C(C)Cn1c(N2CCCC2)nc2c1c(=O)[nH]c(=O)n2C,-3.4%
15,CN1C[C@H](O)COC[C@H]2O[C@H](CC(=O)NC3CCC3)CC[C@@H]21,-17.3%
16,CC1(C)CC(=O)C=C(N2CCOCC2)C1,7.18%
17,C#Cc1cc(N2CCN(C(=O)c3ccoc3)CC2)n2nc(-c3cccc(Cl)c3)cc2n1,107% (active)
18,CNC(=O)C[C@@H]1CC[C@@H]2[C@@H](COc3ccc(NC(=O)c4ccc(F)cc4)cc3C(=O)N2C)O1,-7.92%
19,CC(C)c1cc(C(=O)N/N=C/C(Br)=C/c2ccccc2)n[nH]1,74.5% (active)
20,C[C@H](CO)N1C[C@H](C)[C@@H](CN(C)Cc2ccccn2)Oc2ncc(C3=CCCC3)cc2C1=O,-41%
21,C=C1C(=O)OC2C1CCC(C)=CCCC1(C)OC21 (stereo not given),108% (active)
22,C[C@@H]1CN([C@H](C)CO)C(=O)c2cc(NC(=O)Nc3ccc4c(c3)OCO4)ccc2O[C@@H](C)CCCCO[C@@H]1CN(C)Cc1ccc2c(c1)OCO2,25.2%
23,C[C@@H]1CCCCO[C@@H](CN(C)S(C)(=O)=O)[C@H](C)CN([C@@H](C)CO)C(=O)c2cc(NS(=O)(=O)c3ccc(F)cc3)ccc2O1,6.52%
24,OC[C@@H]1CN(Cc2ccc(F)cc2)C[C@H](n2cnc3c(NC4CCCC4)ncnc32)O1,3.85%
25,CO[C@@H]1CC[C@H]2CCOc3c(C#N)cccc3C(=O)N(C)C[C@@H](OC)[C@H](C)C(=O)N(C)C[C@@H]1O2,-5.56%
26,CCCCCCCCn1c2c(c(=N)c3c1CCC3)CCCC2,96.6% (active)
27,CN(C)C=NC(=O)c1cccn1-c1ncc(C(F)(F)F)cc1Cl,5.77%

row,SMILES,inhibition
1,C[C@@H]1CN([C@H](C)CO)C(=O)c2cc(NC(=O)Nc3ccc(F)cc3)ccc2O[C@@H](C)CCCCO[C@H]1CN(C)Cc1ccc(Cl)c(Cl)c1,77.5% (active)
2,C[C@H](CO)N1C[C@H](C)[C@@H](CN(C)S(=O)(=O)c2cccc(F)c2)OCc2ccccc2-c2c(n(C)c3ccccc23)C1=O,83.4% (active)
3,O=C(C[C@@H]1C=C[C@H](NC(=O)Nc2ccccc2F)[C@@H](CO)O1)NCc1ccccc1,1.09%
4,COc1ccc(C#Cc2ccc([C@@H]3[C@H](CO)N4C(=O)CN(C(C)=O)C[C@@H]34)cc2)cc1,-10.2%
5,CC(C)Cc1nnc(NC(=O)CCc2ccccc2)s1,-22.6%
6,CCC(=O)Nc1ccc2c(c1)C(=O)N(C)[C@@H]1CC[C@@H](CC(=O)Nc3cccc(OC)c3)O[C@@H]1CO2,8.78%
7,Cc1noc(C)c1S(=O)(=O)Nc1ccc2c(c1)C(=O)N([C@@H](C)CO)C[C@@H](C)[C@@H](CN(C)Cc1ccccc1)OCCCC[C@H](C)O2,27.1%
8,C[C@@H]1CCCCO[C@@H](CN(C)Cc2ccc(C(F)(F)F)cc2)[C@@H](C)CN([C@H](C)CO)C(=O)c2cc(NC(=O)Nc3ccccc3)ccc2O1,-1.66%
9,C[C@H]1CCCCO[C@@H](CN(C)S(=O)(=O)c2cccs2)[C@@H](C)CN([C@@H](C)CO)C(=O)c2cc(NS(=O)(=O)c3ccc(Cl)cc3)ccc2O1,78.6% (active)
10,C[C@@H]1CN([C@H](C)CO)C(=O)c2cc(NC(=O)Nc3ccccc3)ccc2O[C@@H](C)CCCCO[C@H]1CN(C)Cc1ccc(C(F)(F)F)cc1,77.3% (active)
11,O=C(C(=O)N1CCC(CNS(=O)(=O)Cc2ccccc2)CC1)c1cc2ccccc2o1,10%
12,CC(C)Cc1nnc(NC(=O)CCNC(=O)c2ccccc2Cl)s1,-15.6%
13,CC(=O)N(C)C[C@@H]1Oc2ncc(C#Cc3ccc(F)cc3)cc2C(=O)N([C@H](C)CO)C[C@@H]1C,-8.23%
14,C[C@H](CO)N1C[C@H](C)[C@H](CN(C)CC2CC2)Oc2cc(-c3ccc(F)cc3)ccc2S1(=O)=O,-2.31%
15,CC(=O)N1[C@@H](CO)[C@@H]2c3ccccc3N(S(=O)(=O)c3ccccc3)C[C@@H]21,7.26%
16,CN(C)C(=O)[C@H]1[C@H](CO)[C@H]2Cn3c(ccc(-c4ccc(F)cc4)c3=O)[C@H]2N1C(=O)c1ccccn1,-7.59%
17,COc1ccc(NC(=O)N(C)C[C@@H]2OCCCC[C@@H](C)Oc3ccc(NS(=O)(=O)c4ccc(Cl)cc4)cc3C(=O)N([C@H](C)CO)C[C@H]2C)cc1,63.7% (active)
18,COc1ccc(NC(=O)N(C)C[C@H]2OCCCC[C@H](C)Oc3ccc(NS(=O)(=O)c4ccc(Cl)cc4)cc3C(=O)N([C@@H](C)CO)C[C@H]2C)cc1,-13.3%
19,Cc1ccccc1S(=O)(=O)N1[C@@H](C#N)[C@H](c2ccccc2)[C@@H]1CO,-4.36%
20,CCCC#Cc1ccc2c(c1)O[C@@H](CN(C)C(=O)CC)[C@H](C)CN([C@H](C)CO)S2(=O)=O,-8.15%
21,COc1cccc(CNC(=O)c2nnn(CC(=O)Nc3cc(C)ccc3C)c2N)c1,5.68%
22,C[C@@H]1CCCCO[C@H](CN(C)C(=O)NC2CCCCC2)[C@H](C)CN([C@H](C)CO)C(=O)c2cc(NC(=O)Nc3ccc(F)cc3)ccc2O1,70.7% (active)
23,CCS(=O)(=O)Nc1ccc2c(c1)C(=O)N(C)[C@@H]1CC[C@@H](CC(=O)NC)O[C@H]1CO2,-18%
24,C[C@@H]1CCCCO[C@@H](CN(C)Cc2ccc(C(=O)O)cc2)[C@@H](C)CN([C@@H](C)CO)C(=O)c2cc(NC(=O)Nc3ccc(C(F)(F)F)cc3)ccc2O1,-6.61%
25,O=C(C[C@@H]1CC[C@H]2[C@@H](COC[C@H](O)CN2Cc2ccc(F)cc2)O1)N1CCc2ccccc2C1,-7.32%
26,Cc1ccc(COc2ccc(/C=N/NC(=O)CN3CCCCC3)cc2)cc1,-222%
